What is called inhibition is the relative decrease from the control value, in per cent.

Screen size: about 310,000 compounds; about 1,000 (0.32%) were called active. A selection follows. Results with a measured potency or affinity are listed apart. Values without a mark were called inactive. How the calls were made is not given here.

Data on 101 compounds can be found in PubChem BioAssay AID1850 (Southern Research Specialized Biocontainment Screening …, 2009).

The assay is described as follows: Inhibition of PhoP regulon, Salmonella typhi GFP reporter cells, confirmation, 4 h (AID 1850).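 Further: 0% = induced wells with vehicle and 100% = uninduced wells.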 As to conditions: Salmonella Typhi PhoP-promoter GFP reporter, fluorescence, at 50 µM, hits give high values.
For the compound `O=C(O)CNC(=O)C1COc2ccccc2O1` (stereo unspecified), the inhibition was 8.95%.
Then `COCCCn1c(C23CC4CC(CC(C4)C2)C3)n[nH]c1=S`, with -6.32%; and `Fc1ccc(CCNCc2ccc(Br)cc2)cc1`, with -3.63%.
`C1N2CN3CN1CN(C2)C3`: the inhibition is -6.24%.
Next, `O=C(CSc1nnnn1C1CCCC1)N1CCCc2ccccc21`: 11.7%; `COc1ccccc1OCCC(=O)OCC(=O)c1[nH]c(C)c(C(C)=O)c1C`: 10.1%; `O=C(NCN1CCN(c2ccccc2F)CC1)c1ccccc1`: 0.63%.
Next, `C/C(=N\NC(=O)C1CC1)c1ccc(Cl)c(Cl)c1`: 5.7%; `C[n+]1cccc2c(Br)ccc([O-])c21`: 4.86%.
Take `NCC(=O)c1cccc2ccc[n+]([O-])c12`: the inhibition was -7.72%.
Then `O=C(CSc1n[nH]c(=O)[nH]c1=O)c1ccccc1[N+](=O)[O-]`, with -3.6%; and `CCN(Cc1cc2ccccc2[nH]c1=O)C(=O)c1cccnc1`, with 1.33%; and `COc1ccc(C2(CNC(=O)/C=C\c3ccco3)CCCC2)cc1OC`, with -2.04%.
Then `COC(=O)c1ccccc1NC(=S)NC(=O)COc1ccccc1`, with 10.9%; and `O=C(COc1ccccc1)NNC(=S)NC(=O)c1ccccc1`, with 12.9%.
Turning to `Cc1ccccc1C(=O)NNC(=S)NC(=O)c1ccccc1`, the inhibition is -2%.
Then `CC(C)(C)c1ccc(C(=O)NC(=S)NNC(=O)COc2ccccc2)cc1`, with -4.42%; and `CCc1ccc(NC(=S)Nn2cnnc2)cc1`, with 3.78%; and `CCn1cc(C(=O)c2ccccc2)c2ccccc21`, with -2.86%.
Next, `COc1ccc(/C=C/C(=O)Nc2ccc(-c3nnc4n3CCCCC4)cc2)c(OC)c1`: 5.23%; `CC(=O)OC(C(=O)NCc1ccco1)c1ccncc1` (stereo unspecified): -8.42%; `Cc1c(CCOC(=O)c2ccccc2)sc[n+]1CC(=O)c1ccc(Br)cc1`: -8.05%.
Next, `Cc1c(CCOC(=O)CC23CC4CC(CC(C4)C2)C3)sc[n+]1CC(=O)c1ccc(Br)cc1`: -0.11%.
Turning to `O=C(Nc1nc(-c2cccc([N+](=O)[O-])c2)cs1)c1cccc([N+](=O)[O-])c1C(=O)O`, the inhibition was 5.24%.
Next, `O=C(NC1CCCCCCC1)C1CCN(S(=O)(=O)N2CCCC2)CC1`: 11%; `O=C(CSc1nc2ccccc2[nH]1)Nc1ccc(F)cc1`: 0.68%; `O=C(CSc1nc2ccccc2[nH]1)Nc1ccccc1F`: -4.68%.
Take `Cc1ccc(NS(=O)(=O)c2ccc3c(c2)NC(=O)CCS3)c(Br)c1`: the inhibition is 1.1%.
Then `NC(=O)/C=C/C(=O)Nc1ccc(Cl)cc1`, with 5%; and `O=C(/C=C/c1ccccc1)NC(=S)NNC(=O)c1cccnc1`, with 4.06%; and `COc1ccc(/C=C/C(=O)NC(=S)NNC(=O)c2cccnc2)cc1`, with -4.83%.
Then `COc1ccc(/C=C/C(=O)NC(=S)NNC(=O)c2cc(OC)c(OC)c(OC)c2)cc1`, with 4.25%; and `O=C(/C=C/c1ccc(F)cc1)NC(=S)NC1CCCCC1`, with 2.79%; and `CC(/C=C/c1ccccc1)=N/NC(=O)c1cnccn1`, with 1.54%.
Then `CC(C)NC(=S)NC(=O)/C=C/c1ccc(F)cc1`, with -3.22%; and `NC(=O)c1nsc(C(=O)N(c2ccc3c(c2)OCO3)C(C(=O)NCC2CCCO2)c2ccc(F)cc2)c1N` (stereo unspecified), with 6.99%.
Consider `CSCCC(NS(=O)(=O)c1cc(C(=O)O)ccc1Cl)C(=O)O` (stereo unspecified), for which the inhibition was -1.99%.
For the compound `C=CCNC(=O)c1oc2ccc(S(=O)(=O)N3CCCCC3)cc2c1C`, the inhibition is 0.5%.
Then `CCN(CC)CCCNC(=O)C1CCN(c2ncnc3c2sc2cccc(F)c23)CC1`, with 3.1%; and `COc1ccc(Nc2nc(NN)nc(Nc3ccc(OC)cc3)n2)cc1`, with -3.28%; and `COc1c2n(C)ccc3c-2n(c(=O)c1=O)c1ccccc31`, with 17.2%.
On to `O=S(=O)(NCCSc1ccc(Cl)cc1)c1ccc2c(c1)OCCO2`, for which the inhibition is -8.59%.
Next, `COc1cc(Cl)ccc1OCc1cc(C(=O)N2CCCCCCC2)no1`: -27.8%.
Then `CC1(c2nnc(-c3ccc(F)cc3)o2)CC(c2ccc([N+](=O)[O-])cc2)=NO1` (stereo unspecified), with 3.35%; and `Fc1ccc(CNCCc2c[nH]c3ccccc23)cc1`, with 11.8%; and `COc1cc(CNCCCCO)ccc1OCc1ccccc1F`, with -5.61%.
Next, `COc1cccc(CNCCc2c[nH]c3ccccc23)c1OCc1ccc(F)cc1`: -6.02%; `CCNCc1ccc(OCc2ccccc2F)c(OC)c1`: -10.1%; `Cc1cccnc1NC(=O)CCc1nnc2ccc(N3CCC4(CC3)OCCO4)nn12`: 3.16%.
Take `Oc1ccc2ccccc2c1CNc1ccc(Br)cn1`: the inhibition is -4.93%.
Then `CC(C)c1nn(-c2cc(C(F)(F)F)ccn2)c(=O)o1`, with 1.48%; and `CCOC(=O)c1cccc(NC(=O)c2cc(C)nn2-c2ccccc2)c1`, with 8.61%; and `Cc1cccc(C)c1NC(=O)C[n+]1cc(-c2ccccc2)n2c1CCC2`, with -8.77%.
Take `Cc1ccc(NC(=O)C[n+]2cc(-c3ccccc3)n3c2CCC3)cc1`: the inhibition is 10%.
In the case of `Cc1ccc(NC(=O)C[n+]2cc(-c3ccccc3)n3c2CCC3)c(C)c1`, the inhibition is 19.1%.
In the case of `Cc1ccc(-c2c[n+](CC(=O)Nc3ccccc3C)c3n2CCC3)cc1`, the inhibition was 5.92%.
On to `O=C(C[n+]1cc(-c2ccccc2)n2c1CCC2)Nc1nc(-c2ccccc2)cs1`, for which the inhibition was -3.98%.
Then `Cc1ccc(NC(=O)C[n+]2cc(-c3ccc(C)cc3)n3c2CCC3)cc1`, with 14.9%; and `O=C(C[n+]1cc(-c2ccc(Cl)cc2)n2c1CCC2)Nc1nc(-c2ccc(F)cc2)cs1`, with -19%.
Consider `Cc1ccccc1NC(=O)C[n+]1cc(-c2ccccc2)n2c1CCC2`, for which the inhibition is -9.34%.
Next, `Cc1ccc(C(=O)CSc2nc(C)cc(C)c2C(N)=O)cc1`: 12.8%; `Cc1ccc(C(=O)N2N=C(c3cccc(NS(C)(=O)=O)c3)CC2c2cccs2)cc1` (stereo unspecified): -10.1%; `Cc1ccc(Cl)cc1NC(=O)C(=O)N/N=C/c1ccc2c(c1)OCO2`: -4.53%.
Take `COc1cccc(/C=C/C(=O)NCc2ccc(S(N)(=O)=O)cc2)c1`: the inhibition was -0.15%.
Take `CCOC(=O)c1c(NC(=O)Cn2ccsc2=N)sc(C)c1C`: the inhibition is 14.8%.
Next, `Cc1ccc(CSc2nnc(-c3ccncc3)n2C)cc1`: -10.9%.
Then `O=C(NC1CCCCCC1)c1ccc(Br)o1`, with -0.61%.
Then `Cc1cc(NC(=O)CCC(=O)N(CC(=O)NC2CCCC2)c2ccc(Cl)c(Cl)c2)no1`, with 14.6%.
Consider `Cc1cccc(C(=O)NCC(=O)OCC(=O)NC2CCCCCCC2)c1`, for which the inhibition is 0.27%.
Consider `Cc1ccc(-c2c[n+](CC(=O)Nc3nc(-c4ccc(F)cc4)cs3)c3n2CCC3)cc1`, for which the inhibition was -3.86%.
Then `Cc1ccc(-c2c[n+](CC(=O)Nc3c(C)cccc3C)c3n2CCC3)cc1`, with -24.6%.
Regarding `O=C(C[n+]1cc(-c2ccc(F)cc2)n2c1CCC2)Nc1nc(-c2ccccc2)cs1`, the inhibition is 0.35%.
With `O=C(C[n+]1cc(-c2ccc(F)cc2)n2c1CCC2)Nc1nc(-c2ccc(F)cc2)cs1`, the inhibition was -2.82%.
On to `CCOC(=O)C(C)c1ccc2cc(OC)ccc2c1` (stereo unspecified), for which the inhibition is -2.05%.
`Cc1cc(C)c2c(c1)/C(=N/NC(=O)c1cc(C)oc1C)CCC2`: the inhibition was -3.06%.
Then `CN(C)c1ccnc2sc3c(SCc4ccc(Cl)cc4)ncnc3c12`, with -7.49%.
Regarding `CC(C)n1c(SCc2ccc(Cl)cc2)nc2c1c(=O)[nH]c(=O)n2C`, the inhibition was -4.82%.
Next, `CN(C)CCN(C(=O)c1ccc(S(=O)(=O)N2CCCC2)cc1)c1nc2ccc(Br)cc2s1`: 0.55%.
As for `O=C(CC1NCCc2ccccc21)Nc1ccc(Cl)cc1` (stereo unspecified), the inhibition was 8.21%.
Then `O=C(CC1NCCc2ccccc21)Nc1ccccc1` (stereo unspecified), with 7.99%; and `Cc1cc(NCCO)nc(N2CCOCC2)n1`, with 4.73%; and `Cc1c(Br)cc(C(=O)O)c(C)c1C`, with 7.99%.
Next, `COc1cc(C(=O)Nc2ccc(C)cc2C(NCC(=O)NN)c2ccccc2)cc(OC)c1OC` (stereo unspecified): -8.05%.
Take `Nn1c(-c2ccccc2)cc(-c2ccccc2)cc1=O`: the inhibition was -2.08%.
Next, `O=c1cc(-c2ccccc2)cc(-c2ccccc2)n1CCO`: 6.95%.
Then `CN(C)c1ccc(/C=[N+](\[O-])C2N(c3ccccc3)C(=S)SC2(C)C)cc1` (stereo unspecified), with -5.4%; and `COc1cc(C2c3c(oc4ccccc4c3=O)C(=O)N2CCN2CCOCC2)cc(OC)c1OC` (stereo unspecified), with -13.4%.
Regarding `c1ccc2cc(OCCCn3ccnc3)ccc2c1`, the inhibition is -0.84%.
Take `Clc1ccccc1OCCCn1ccnc1`: the inhibition is -8.4%.
Next, `COc1ccc2nc(SCC(=O)Nc3ccccc3C#N)[nH]c2c1`: -8.31%.
As to `Cc1ccc(-n2nc3c(=S)[nH]nc(C)c3c2C)cc1`, the inhibition is 2.54%.
Next, `COc1cccc(C(=O)Nc2ccc(C(=O)c3ccncc3)cc2)c1`: -15.6%; `CCC(C)NC(=O)CSc1nnc(-c2c[nH]c3ccccc23)o1` (stereo unspecified): 7.49%; `COc1ccccc1Nc1c2c(nc3ccccc13)CCC2`: 0.56%.
Then `COc1ccc(Nc2ncnc3ccccc23)cc1`, with -1.42%.
Turning to `COc1ccc(OC)c(Nc2c3ccccc3nc3ccccc23)c1`, the inhibition is -13.7%.
On to `COc1ccc(Nc2cccc3ccccc23)cc1`, for which the inhibition was -1.63%.
Then `COc1cc(Nc2c3ccccc3nc3ccccc23)cc(OC)c1OC`, with -7.36%; and `COc1ccc(Nc2nc(-c3ccccc3)nc3ccccc23)cc1`, with 6.48%.
Then `Cc1ccc(O)c(Nc2ncnc3ccccc23)c1`, with 3.94%; and `Cc1ccc(O)c(Nc2nc(-c3ccccc3)nc3ccccc23)c1`, with 8.76%.
